Compounds without any hit were thinned out: in the full panel of roughly 79,000, 15% have a hit. Unmarked numbers belong to inactive results. The source made the active and inactive calls. Rule as the data show it: active = growth inhibition above about 70%; inactive = the rest.
What was measured:
[1] = NCI Yeast Anticancer Drug Screen. Data for the rad50 strain (AID 155);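 also: 0% = growth of vehicle-only cultures of the same strain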; settings: S. cerevisiae rad50 strain growth inhibition, hits give high values
Procedure, shortened: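 Cells are treated with compound, grown, and their growth is then scored against vehicle-only cultures of the same repair-deficient yeast strain.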

[2] = NCI Yeast Anticancer Drug Screen. Data for the mec2-1 strain (AID 157); settings: S. cerevisiae mec2-1 strain, hits give high values
Procedure, shortened: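 mec2-1 yeast strain, carrying an alteration in DNA damage repair or cell cycle control, was exposed to compounds; growth inhibition was measured relative to vehicle-treated controls.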

[3] = NCI Yeast Anticancer Drug Screen. Data for the sgs1 mgt1 strain (AID 161);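 also: 0% = growth of cultures given vehicle only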; settings: S. cerevisiae sgs1 mgt1 strain, hits give high values
Procedure, shortened: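 This yeast growth screen uses a strain with defined DNA-repair lesions; compound-treated growth is compared with vehicle-treated growth.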

[4] = NCI Yeast Anticancer Drug Screen. Data for the cln2 rad14 strain (AID 165);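 also: 0% = growth equal to vehicle treated cultures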; settings: S. cerevisiae cln2 rad14 strain, hits give high values
Procedure, shortened: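 Yeast carrying cln2 and rad14 alterations (cell cycle control and DNA damage repair) were exposed to compounds. Growth inhibition was measured against vehicle-treated controls.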

[5] = NCI Yeast Anticancer Drug Screen. Data for the bub3 strain (AID 167); settings: S. cerevisiae bub3 mutant strain, hits give high values
Procedure, shortened: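 Part of a panel of yeast mutants defective in DNA damage repair or cell cycle regulation. Each strain is grown with compound, and inhibition is calculated relative to solvent-treated cultures.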

[6] = NCI Yeast Anticancer Drug Screen. Data for the mlh1 rad18 strain (AID 175); settings: S. cerevisiae mlh1 rad18 strain growth inhibition, hits give high values
Procedure, shortened: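 Growth inhibition of the yeast strain was measured after compound exposure and expressed relative to vehicle-treated controls. The strain carries defined defects in DNA damage repair.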

[7] = at 5.0 µM (retest, dose inferred, filed as 0.5)
[8] = at 50.0 µM (retest, dose inferred, filed as 5.0)

SMILES | growth inhibition [1, 7] | growth inhibition [1, 8] | growth inhibition ([1]; at 50.0 µM) | growth inhibition [2, 7] | growth inhibition [2, 8] | growth inhibition ([2]; at 50.0 µM) | growth inhibition [3, 7] | growth inhibition [3, 8] | growth inhibition ([3]; at 50.0 µM) | growth inhibition [4, 7] | growth inhibition [4, 8] | growth inhibition ([4]; at 50.0 µM) | growth inhibition [5, 7] | growth inhibition [5, 8] | growth inhibition ([5]; at 50.0 µM) | growth inhibition [6, 7] | growth inhibition [6, 8] | growth inhibition ([6]; at 50.0 µM)
O=C1C(=O)c2cc([N+](=O)[O-])ccc2-c2ccccc21 | 45% | 97% (active) | 98.7% (active) | 34% | 97% (active) | 95.8% (active) | 32% | 95% (active) | 96.2% (active) | 19% | 96% (active) | 96.3% (active) | 43% | 89% (active) | 98.1% (active) | 54% | 97% (active) | 97.8% (active)
COc1ccc(OC)c(Cc2cnc3nc(N)nc(N)c3c2C)c1 | 21% | 35% | 67.5% | 18% | 74% (active) | 19.7% | 12% | 36% | 41.5% | 9% | 19% | 6.45% | 13% | 19% | 29.1% | 18% | 23% | -1.5%
CCN(CC)c1ccc(/C=C\C(=O)c2ccc(NC(C)=O)cc2)cc1 | -22% | -8% | 22.8% | -14% | -21% | 55.4% | -13% | -2% | 52% | -11% | -10% | 28.6% | -12% | -4% | 76.8% (active) |  |  | 
O=C1C=CC(O)=CC1=P(c1ccccc1)(c1ccccc1)c1ccccc1 | 2% | 11% | 48.1% | -1% | 6% | -8.55% | -1% | 2% | 47.5% | -2% | -3% | 7.4% | -4% | 2% | 25.9% | 3% | 8% | 34.5%
O=[N+]([O-])c1ccc([I+]c2ccccc2)cc1 | 86% (active) | 96% (active) | 82.8% (active) | 40% | 95% (active) | 86% (active) | 77% (active) | 96% (active) | 87.2% (active) | 30% | 87% (active) | 82.9% (active) | 61% | 96% (active) | 88.2% (active) | 82% (active) | 95% (active) | 
CC1(C)CCCC2=C1C(=O)N(SC(Cl)(Cl)Cl)C2=O | 98% (active) | 99% (active) | 90.3% (active) | 99% (active) | 99% (active) | 93.1% (active) | 100% (active) | 99% (active) | 90.5% (active) | 99% (active) | 99% (active) | 91.3% (active) | 100% (active) | 99% (active) | 89.9% (active) | 98% (active) | 99% (active) | 90.1% (active)
O=C1/C(=C/c2ccccc2)CCC/C1=C\c1ccccc1 | 27% | 60% | 83.8% (active) | 29% | 77% (active) | 86.6% (active) | 36% | 72% (active) | 82.3% (active) | 21% | 52% | 80.3% (active) | 41% | 69% | 84.8% (active) | 58% | 76% (active) | 
COc1cc([C@@H]2c3cc4c(cc3[C@H](OC3OC5COC(c6ccccc6)OC5C(O)C3O)[C@H]3COC(=O)[C@H]23)OCO4)cc(OC)c1OC (some centres not stated) | -4% | 91% (active) | 81.3% (active) | -13% | 77% (active) | 81% (active) | 18% | 70% (active) | 76.3% (active) | 12% | 56% | 63% | 5% | 82% (active) | 77.5% (active) | -4% | 91% (active) | 81% (active)
COc1ccc2c(c1)c(CC(=O)O)c(C)n2C(=O)c1ccc(Cl)cc1 | -1% | 37% | 82.2% (active) | 1% | 57% | 48.2% | 2% | 54% | 88.7% (active) | 1% | 32% | 80.7% (active) | 1% | 30% | 51.1% |  |  | 
N#Cc1c2ccccc2nc2ccccc12 | 37% | 45% | 85.9% (active) | 21% | 19% | 16.9% | -1% | 37% | 30.1% | 2% | 3% | 19.6% | 5% | 12% | 28.4% | 1% | 17% | 74.2% (active)
CCOc1ccc2c(c1)/C(=C\C=C\C1CC(C)C3CC(OCC)CCC3N1CC)CC(C)N2CC (configuration not stated) | -7% | 85% (active) | 28.6% | -1% | 88% (active) | 88.2% (active) | -10% | 92% (active) | 33.9% | 0% | 83% (active) | 83% (active) | 4% | 82% (active) | 83.7% (active) | 0% | 86% (active) | 81.5% (active)
O=[N+]([O-])c1ccc(N2CCN(Cc3ccccc3)CC2)c2c1no[n+]2[O-] | 50% | 97% (active) | 90.1% (active) | 18% | 98% (active) | 93.1% (active) | 34% | 92% (active) | 89.5% (active) | 4% | 22% | 72.5% (active) | 11% | 78% (active) | 90% (active) |  |  | 
CN1CCC(CN2c3ccccc3Sc3ccccc32)C1 (configuration not stated) | 2% | 16% | 38.5% | 2% | -27% | -22.9% | -8% | 11% | 21.1% | -17% | -1% | 51.2% | 26% | 6% | 19.4% | 11% | 16% | 32.2%
CCc1cnc2ccccc2c1/C=C/c1ccc(N(C)C)cc1 | -13% | 96% (active) | 98.4% (active) | 9% | 96% (active) | 97.3% (active) | 4% | 96% (active) | 92.3% (active) | -36% | 94% (active) | 93.1% (active) | 21% | 97% (active) | 96.8% (active) | -8% | 94% (active) | 94.7% (active)
COc1cc(OC)c(/C=C/c2c3ccccc3cc[n+]2C)c(OC)c1 | 66% | 77% (active) | 61.6% | 33% | 54% | 49.5% | 67% | 84% (active) | 69.5% | 46% | 64% | 9.85% | 67% | 79% (active) | 59.3% |  |  | 
CC1(C)CCC2(C(=O)O)C(O)CC3(C)C(=CCC4C5(C)CCC(OC6OCC(O)C(O)C6OC6OCC(O)C(O)C6OC6OCC(O)C(OC7OC(CO)C(O)C(O)C7O)C6O)C(C)(C)C5CCC43C)C2C1 (configuration not stated) | 8% | 99% (active) | 77.3% (active) | 7% | 99% (active) | 87.3% (active) | 6% | 99% (active) | 88% (active) | 5% | 99% (active) | 86.6% (active) | 17% | 100% (active) | 86.5% (active) | 14% | 99% (active) | -30.2%
C=C(CO)C(=O)OC1CC(=C)C2CC(O)C(C)C2C2OC(=O)C(=C)C12 (configuration not stated) | 20% | 97% (active) | 86.7% (active) | 15% | 98% (active) | 52.5% | 10% | 97% (active) | 92.5% (active) | 13% | 89% (active) | 32.4% | 9% | 97% (active) | 79.4% (active) |  |  | 
Cc1oc2c(C)c3oc(=O)cc(C)c3cc2c1CCl | 27% | 94% (active) | 54.4% | 32% | 97% (active) | 75.5% (active) | 27% | 95% (active) | 87% (active) | 19% | 89% (active) | 67.5% | 41% | 97% (active) | 84.1% (active) |  |  | 
CCCc1cc(=O)oc2c3c(c4c(c12)OC(C)(C)CC4)OC(C)[C@H](C)[C@@H]3O (some centres not stated) | 36% | 90% (active) | 83.7% (active) | 36% | 92% (active) | 85.6% (active) | 28% | 90% (active) | 80.2% (active) | 27% | 93% (active) | 85.2% (active) | 12% | 90% (active) | 80.1% (active) |  |  | 
CC(C)(C)c1ccc(O)c(-c2ccccc2)c1 | -3% | 97% (active) | 99.2% (active) | -6% | 98% (active) | 99.7% (active) | -2% | 98% (active) | 99.5% (active) | -8% | 98% (active) | 97.2% (active) | 2% | 97% (active) | 99.2% (active) | -4% | 98% (active) | 66.5%
